In experiment [1] the target is Nuclear receptor coactivator 3 (Homo sapiens) (UniProt Q9Y6Q9). Description: NCOA3 GAL4-fusion reporter inhibition – cell-based, luminescence, quadruplicate, confirmation (AID 588792).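 Further: 0% = DMSO treated cells and 100% = gossypol at 36 µM.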 The following applies: HEK293 GAL4-SRC3 luciferase reporter, at 3.6 µM, hits give high values.
In experiment [2] the test system is transactivating tegument protein VP16 (Human herpesvirus 1), Gal4-VP16 luciferase reporter. Briefly: repression of VP16-driven luciferase reporter – cell-based, luminescence, high throughput, counter-screen for SRC3 inhibitor project (AID 588794; in the data active means inhibition above about 30%). The following applies: mammalian cells, at 3.6 µM, hits give high values.
A short description of experiment [3]: StAR promoter reporter inhibitors, counter-screen for LRH-1 inverse agonist project, cell-based, luminescence, high throughput (AID 651611; in the data active means inhibition above about 28%). The following applies: StAR promoter luciferase reporter counterscreen, at 3.6 µM, hits give high values. Background: A counterscreen serves to expose hits that act by an unwanted route or on another target.
The target in experiment [4] is Nuclear receptor subfamily 5 group A member 2 (Homo sapiens) (UniProt O00482). Briefly: NR5A2 activity suppression in reporter cells – cell-based, luminescence, confirmation (AID 651613; in the data active means inhibition above about 42%;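 further: HEK293T cells co-transfected with LRH-1 and StAR promoter luciferase reporter; 0% = vehicle wells and 100% = parental cells lacking receptor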). The following applies: cell-based LRH-1 luciferase reporter, inverse agonism; at 3.6 µM; hits give high values. A general note: A reporter such as luciferase makes a cellular process visible.

Experiment [5] addresses Steroidogenic factor 1 (Homo sapiens) (UniProt Q13285). Description: inverse agonism at SF1 nuclear receptor – cell-based, luminescence, high throughput, counter-screen for LRH-1 inverse agonist project (AID 651614; in the data active means inhibition above about 44%;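 further: cells cotransfected with StAR promoter reporter and SF1 expression vector; 0% = vehicle on cells with receptor and 100% = vehicle on cells lacking receptor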). The following applies: cell-based SF1 luciferase reporter, at 3.6 µM, hits give high values.
Experiment [6] in a line: compounds suppressing VP16-driven luciferase signal – cell-based, luminescence, high throughput, counter-screen for LRH-1 inverse agonist project (AID 651615; in the data active means inhibition above about 33%). The following applies: Gal4-VP16 luciferase reporter cells, at 3.6 µM, hits give high values.

SMILES strings stand for the structures. A number with no mark means an inactive call. The source made the active and inactive calls.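 How the source made its calls, unless noted: active means mean inhibition over 43.08%, the solvent-only control mean plus 3 SD; inactive means the rest.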

Sequence of Steroidogenic factor 1 (Homo sapiens) (Q13285 whole entry, looked up, the tested form may be a part): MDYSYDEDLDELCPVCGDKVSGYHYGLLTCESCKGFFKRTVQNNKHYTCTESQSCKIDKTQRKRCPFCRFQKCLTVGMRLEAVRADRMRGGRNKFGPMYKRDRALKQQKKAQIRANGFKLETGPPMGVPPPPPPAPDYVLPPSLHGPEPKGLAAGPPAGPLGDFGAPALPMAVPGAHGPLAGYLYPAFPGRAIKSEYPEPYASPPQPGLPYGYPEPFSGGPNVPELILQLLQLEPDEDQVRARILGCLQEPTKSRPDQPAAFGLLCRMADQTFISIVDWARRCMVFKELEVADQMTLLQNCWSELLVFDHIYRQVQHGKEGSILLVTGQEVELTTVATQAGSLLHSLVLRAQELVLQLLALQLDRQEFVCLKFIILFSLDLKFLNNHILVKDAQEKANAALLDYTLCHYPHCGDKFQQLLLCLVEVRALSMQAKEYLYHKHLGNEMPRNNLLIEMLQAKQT
Sequence of Nuclear receptor subfamily 5 group A member 2 (Homo sapiens) (O00482 whole entry, looked up): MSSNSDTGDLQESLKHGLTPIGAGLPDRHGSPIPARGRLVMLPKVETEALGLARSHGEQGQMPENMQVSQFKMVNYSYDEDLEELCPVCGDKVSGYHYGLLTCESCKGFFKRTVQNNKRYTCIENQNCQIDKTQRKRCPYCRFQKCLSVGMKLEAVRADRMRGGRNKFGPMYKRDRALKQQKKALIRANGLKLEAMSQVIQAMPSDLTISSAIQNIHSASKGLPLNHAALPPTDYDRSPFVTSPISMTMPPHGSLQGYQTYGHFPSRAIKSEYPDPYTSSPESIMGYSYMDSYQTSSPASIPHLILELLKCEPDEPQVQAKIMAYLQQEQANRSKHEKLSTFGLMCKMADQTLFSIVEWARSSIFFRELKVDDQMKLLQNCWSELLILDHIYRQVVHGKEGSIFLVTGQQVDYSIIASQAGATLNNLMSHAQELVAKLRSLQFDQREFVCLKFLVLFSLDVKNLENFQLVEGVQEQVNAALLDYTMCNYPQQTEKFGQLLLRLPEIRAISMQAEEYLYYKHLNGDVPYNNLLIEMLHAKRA
Sequence of Nuclear receptor coactivator 3 (Homo sapiens) (Q9Y6Q9 whole entry, looked up, the tested form may be a part): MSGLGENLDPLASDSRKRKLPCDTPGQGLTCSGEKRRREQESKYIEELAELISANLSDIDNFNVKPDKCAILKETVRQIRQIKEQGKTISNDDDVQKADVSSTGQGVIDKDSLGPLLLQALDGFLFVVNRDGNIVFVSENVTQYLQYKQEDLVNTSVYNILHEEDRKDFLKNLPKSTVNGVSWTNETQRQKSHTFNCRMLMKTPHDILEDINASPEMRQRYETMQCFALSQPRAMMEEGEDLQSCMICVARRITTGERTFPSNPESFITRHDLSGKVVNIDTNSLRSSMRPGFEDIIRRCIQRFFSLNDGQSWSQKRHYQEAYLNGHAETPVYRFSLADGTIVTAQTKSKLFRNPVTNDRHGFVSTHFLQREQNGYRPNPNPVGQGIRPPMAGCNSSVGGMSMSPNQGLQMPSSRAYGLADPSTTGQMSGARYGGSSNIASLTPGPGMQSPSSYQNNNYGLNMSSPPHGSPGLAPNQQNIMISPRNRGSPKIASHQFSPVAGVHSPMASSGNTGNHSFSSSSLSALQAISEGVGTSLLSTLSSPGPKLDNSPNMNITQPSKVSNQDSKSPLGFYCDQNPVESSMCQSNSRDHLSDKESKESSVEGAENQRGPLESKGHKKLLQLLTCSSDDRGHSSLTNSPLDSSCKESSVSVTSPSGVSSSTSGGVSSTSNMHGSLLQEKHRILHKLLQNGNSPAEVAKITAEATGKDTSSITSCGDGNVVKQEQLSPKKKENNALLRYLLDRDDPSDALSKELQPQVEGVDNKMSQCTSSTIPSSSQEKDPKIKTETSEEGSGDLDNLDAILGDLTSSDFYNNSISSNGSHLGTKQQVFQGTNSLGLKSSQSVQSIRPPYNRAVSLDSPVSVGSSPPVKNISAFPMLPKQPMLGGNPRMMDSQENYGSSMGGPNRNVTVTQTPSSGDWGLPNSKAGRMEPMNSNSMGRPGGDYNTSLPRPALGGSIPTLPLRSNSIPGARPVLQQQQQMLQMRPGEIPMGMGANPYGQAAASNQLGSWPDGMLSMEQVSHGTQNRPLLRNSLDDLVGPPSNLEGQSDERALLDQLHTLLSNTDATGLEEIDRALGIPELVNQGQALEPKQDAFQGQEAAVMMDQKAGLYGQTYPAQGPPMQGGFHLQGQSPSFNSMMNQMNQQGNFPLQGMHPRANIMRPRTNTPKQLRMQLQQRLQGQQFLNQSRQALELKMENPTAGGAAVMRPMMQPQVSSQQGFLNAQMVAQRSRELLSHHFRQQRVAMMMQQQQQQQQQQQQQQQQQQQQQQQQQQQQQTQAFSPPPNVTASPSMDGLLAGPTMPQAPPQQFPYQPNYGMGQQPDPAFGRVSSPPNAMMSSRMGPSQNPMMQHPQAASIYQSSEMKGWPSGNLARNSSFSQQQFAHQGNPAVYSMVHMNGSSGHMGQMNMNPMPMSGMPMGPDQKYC

The term inhibition denotes the relative decrease from the control value, in per cent. As to `CCC1C/C(=C\c2cccnc2)C(=O)/C(=C/c2cccnc2)C1` (stereo unspecified), the inhibition in experiment [1] was 15.6%; in experiment [2], 78.6% (active); in experiment [3], 60.2% (active); in experiment [4], 103% (active); in experiment [5] it was 97.7% (active); in experiment [6], 90.7% (active).
Take `COc1cc(/C=N/NC(N)=S)cc(Br)c1OCc1ccccc1F`: the inhibition in experiment [1] is 54.7% (active); in experiment [2] it was 14.2%; in experiment [3] it was 33.5% (active); in experiment [4] it was 74.1% (active); in experiment [5], 70.8% (active); in experiment [6], 40.5% (active).
Take `CN1/C(=C\C(=O)C[n+]2ccc3ccccc3c2)C(C)(C)c2ccccc21`: the inhibition was 24.8% in experiment [1]; 50.2% (active) in experiment [2]; 35.9% (active) in experiment [3]; 89.6% (active) in experiment [4]; 77.6% (active) in experiment [5]; 66.7% (active) in experiment [6].
Consider `CCOC(=O)C1=Nc2ccccc2C1=[N+]=[N-]`, for which the inhibition is 35.7% in experiment [1]; 46% (active) in experiment [2]; 14.1% in experiment [3]; 53.3% (active) in experiment [4]; 45.2% (active) in experiment [5]; 53.2% (active) in experiment [6].
On to `COc1cc(C)c(Br)cc1S(=O)(=O)NCc1ccncc1`, for which the inhibition in experiment [1] is 9.21%; in experiment [2] it was 30.9% (active); in experiment [3] it was 14.3%; in experiment [4], 49% (active); in experiment [5], 38.5%; in experiment [6], 38% (active).
In the case of `COc1ccc(-c2n(Cc3ccccc3)c3ccccc3[n+]2Cc2ccccc2)cc1`, the inhibition in experiment [1] is 64% (active); in experiment [2], 66.2% (active); in experiment [3], 76.3% (active); in experiment [4] it was 109% (active); in experiment [5] it was 90.3% (active); in experiment [6], 94.4% (active).
For the molecule `Cc1ccc(NC2=C(N3CCCCC3)C(=O)c3ccccc3C2=O)cc1`, the inhibition is -30.8% in experiment [1]; -15% in experiment [2]; -37.9% in experiment [3]; 12.3% in experiment [4]; -5.93% in experiment [5]; -11.3% in experiment [6].
Take `COc1ccc(OC)c2nc3c(C(=O)NCCN(C)C)cccc3nc12`: the inhibition in experiment [1] is -25.8%; in experiment [2], 65% (active); in experiment [3], 53.2% (active); in experiment [4], 77.8% (active); in experiment [5], 70.5% (active); in experiment [6] it was 75.7% (active).
Consider `Clc1ccc(C2=Nn3c(nnc3-c3n[nH]c4c3CCC4)SC2)cc1`, for which the inhibition in experiment [1] is 28.4%; in experiment [2] it was -31.7%; in experiment [3], 61.5% (active); in experiment [4], 46.5% (active); in experiment [5] it was 66.8% (active); in experiment [6] it was -54.9%.
For the molecule `c1ccc(CNc2nc(-c3ccccn3)nc3ccccc23)cc1`, the inhibition in experiment [1] was 21.8%; in experiment [2], 29.9% (active); in experiment [3] it was 68.7% (active); in experiment [4] it was 76.8% (active); in experiment [5], 84.3% (active); in experiment [6], 66.5% (active).
Consider `CCCC(=O)NC(c1ccc(N(C)C)cc1)c1ccc2cccnc2c1O` (stereo unspecified), for which the inhibition is 78.2% (active) in experiment [1]; 77% (active) in experiment [2]; 91.9% (active) in experiment [3]; 104% (active) in experiment [4]; 91.3% (active) in experiment [5]; 89.2% (active) in experiment [6].
In the case of `CC(C)(C)c1ccc(C2CC2C(=O)N/N=C\c2ccc[nH]2)cc1` (stereo unspecified), the inhibition was 39.8% in experiment [1]; 81.5% (active) in experiment [2]; 80.9% (active) in experiment [3]; 105% (active) in experiment [4]; 92% (active) in experiment [5]; 87.4% (active) in experiment [6].
For the molecule `CCN(C(C)=O)c1cnc(C=NNC(N)=S)c2ccccc12`, the inhibition is 39.5% in experiment [1]; 29.1% in experiment [2]; 78.7% (active) in experiment [3]; 75.7% (active) in experiment [4]; 69.5% (active) in experiment [5]; 69.3% (active) in experiment [6].
Consider `O=C(Nc1ccccc1)Nc1cc(OCC(F)(F)F)cc(OCC(F)(F)F)c1`, for which the inhibition in experiment [1] was 21.7%; in experiment [2], 20.5%; in experiment [3] it was 22.9%; in experiment [4], 71.3% (active); in experiment [5], 54.7% (active); in experiment [6], 54.3% (active).
On to `COc1ccc(-c2cn(-c3ccccc3)c3[n+]2CCS3)cc1`, for which the inhibition in experiment [1] was 15.7%; in experiment [2], 35.4% (active); in experiment [3], 18.2%; in experiment [4] it was 61.1% (active); in experiment [5] it was 60.6% (active); in experiment [6], 45.1% (active).
Regarding `CN(c1ccccc1)S(=O)(=O)c1cccc(C(=O)OCC(=O)Nc2ccc(C(N)=O)cc2)c1`, the inhibition in experiment [1] was 6.76%; in experiment [2], -5.87%; in experiment [3], 16.5%; in experiment [4], 1.26%; in experiment [5] it was 10%; in experiment [6] it was -16.3%.
As to `COc1ccc(-c2n(CC(=O)OC3CC(C)CCC3C(C)C)c3ccccc3[n+]2C)cc1` (stereo unspecified), the inhibition in experiment [1] is 57.5% (active); in experiment [2], 61.3% (active); in experiment [3] it was 59.1% (active); in experiment [4], 110% (active); in experiment [5], 79.5% (active); in experiment [6], 92.9% (active).
Regarding `COc1cc(N(C)C)ccc1C=c1c2ccccc2n2c1cc(-c1ccccc1)[n+]2C`, the inhibition in experiment [1] is 57.7% (active); in experiment [2], 67.2% (active); in experiment [3], 56.9% (active); in experiment [4] it was 109% (active); in experiment [5] it was 87.4% (active); in experiment [6], 92.5% (active).
Take `CCN(CC)c1ccc(/C=N/NC(=O)c2c(Cl)cnn2C)c(O)c1`: the inhibition was 64.2% (active) in experiment [1]; 72.8% (active) in experiment [2]; 83% (active) in experiment [3]; 96.4% (active) in experiment [4]; 79.9% (active) in experiment [5]; 60.9% (active) in experiment [6].
Consider `c1ccc(C[n+]2cccc3c4ccccc4ccc32)cc1`, for which the inhibition is 32.6% in experiment [1]; 54.8% (active) in experiment [2]; 41.7% (active) in experiment [3]; 83.4% (active) in experiment [4]; 74.3% (active) in experiment [5]; 70.4% (active) in experiment [6].
Regarding `COc1ccc(-n2c(-c3ccc(Br)cc3)c[n+]3c2CCc2ccccc2-3)cc1`, the inhibition in experiment [1] is 32.4%; in experiment [2], 36.3% (active); in experiment [3], 22.1%; in experiment [4] it was 96.4% (active); in experiment [5], 65% (active); in experiment [6], 73% (active).

Values taken from PubChem BioAssay.
